Measured values from PubChem BioAssay (NCATS).
Values without a mark were called inactive. Results filed as inconclusive are left out. Entries that show only a call come without a potency. Calls of active or inactive are those of the source. The call rests on the fitted dose curve; in most records, active means well fitted curve in the direction sought with a large enough effect; inconclusive means small, poorly fitted or top-dose-only effect, or another doubt; inactive means no such curve, though single readings can be large; an effect the other way counts as inactive or inconclusive.

Key:
[1] = target: Protein phosphatase 1D (Homo sapiens) (UniProt O15297); experiment: RapidFire Mass Spectrometry qHTS Assay for Modulators of WT P53-Induced Phosphatase 1 (WIP1) (AID 1347424); conditions: WIP1 dephosphorylation of phosphopeptide, RapidFire MS; series mostly up to 63 µM;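 further: amount of dephosphorylated VEPPL-S-QETFS peptide product formed by WIP1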; further: potency means the concentration at half of the fitted maximal effect
Chain of Protein phosphatase 1D (Homo sapiens) (O15297 whole entry, looked up): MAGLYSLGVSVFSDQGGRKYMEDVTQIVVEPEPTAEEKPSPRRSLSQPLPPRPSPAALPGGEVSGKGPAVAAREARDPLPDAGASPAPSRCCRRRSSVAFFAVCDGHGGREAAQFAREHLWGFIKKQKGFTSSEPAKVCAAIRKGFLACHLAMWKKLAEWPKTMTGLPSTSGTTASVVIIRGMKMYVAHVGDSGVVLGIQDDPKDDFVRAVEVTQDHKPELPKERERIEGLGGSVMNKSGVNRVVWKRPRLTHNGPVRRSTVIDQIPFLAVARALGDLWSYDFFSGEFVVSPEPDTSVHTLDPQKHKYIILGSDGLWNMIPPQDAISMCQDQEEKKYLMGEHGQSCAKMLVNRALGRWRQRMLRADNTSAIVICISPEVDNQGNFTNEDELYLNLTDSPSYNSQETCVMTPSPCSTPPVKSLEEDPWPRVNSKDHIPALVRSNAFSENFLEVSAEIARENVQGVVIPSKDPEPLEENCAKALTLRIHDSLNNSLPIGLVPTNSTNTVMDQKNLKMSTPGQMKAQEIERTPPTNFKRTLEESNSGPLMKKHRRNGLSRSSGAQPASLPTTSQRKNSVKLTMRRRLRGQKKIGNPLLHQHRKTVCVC
Excerpt: Assay Provider (PI): Nathan Coussens Ph. D.
National Center for Advancing Translational Sciences (NCATS), Rockville, MD
National Institute of Health (NIH), Bethesda, Maryland
WT P53-Induced Phosphatase 1 (WIP1) is a member of the magnesium-dependent serine/threonine protein phosphatase (PPM) family and is induced by P53 in response to DNA damage. In several human cancers, the WIP1 protein is overexpressed, which is generally associated with a worse prognosis. Although WIP1 is an attractive therapeutic target, no potent, selective, and bioactive small-molecule modulator with favorable pharmacokinetics has been reported. […]
Here, we describe two orthogonal biochemical WIP1 activity assays that utilize phosphopeptides from native WIP1 substrates. We optimized a RapidFire MS assay to quantify the enzymatically dephosphorylated peptide reaction product in a 384-well format. Additionally, a redshifted Rhodamine-PBP fluorescence assay was optimized in a 1,536-well format to enable real-time WIP1 activity measurements through the detection of the orthogonal reaction product, Pi. We validated these two optimized assays by quantitative high-throughput screening against the National Center for Advancing Translational Sciences (NCATS) Pharmaceutical Collection and used secondary assays to confirm and evaluate inhibitors identified in the primary screen. […]

[2] = target: Protein phosphatase 1D (Homo sapiens) (UniProt O15297); experiment: Rhodamine-PBP qHTS Assay for Modulators of WT P53-Induced Phosphatase 1 (WIP1) (AID 1347425); conditions: recombinant WIP1, Rhodamine-PBP phosphate fluorescence, real-time; series mostly up to 57.5 µM
Outline: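 WIP1 (5 nM final) was preincubated with compound for 1 hour at room temperature. It then dephosphorylated 10 uM VEPPL-pS-QETFS peptide in Tris-HCl pH 7.5 with 30 mM MgCl2. Released Pi was detected by 10 uM Rh-PBP fluorescence (ex 525/em 598 nm) read at 1-min intervals for 11 min, as delta f1 - f0.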

[3] = Validation qHTS assay for inhibitors of Activation Induced Cytidine Deaminase (AID): UDG Counterscreen signal (AID 1347427); conditions: biochemical UDG counterscreen, fluorescence signal; series mostly up to 115 µM
Outline: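 Counterscreen read of UDG activity (2 U/mL, 4/3x) in the FRET deamination format with AID (1 uM, 4/3x), DJC20/DJC23 substrates (250 nM, 4x), 4 h at room temperature. NaOH stop, fluorescence at 560 ex/665 em.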

[4] = target: Single-stranded DNA cytosine deaminase (Homo sapiens) (UniProt Q9GZX7); experiment: Validation qHTS assay for inhibitors of Activation Induced Cytidine Deaminase (AID): AID signal (AID 1347429); conditions: Recombinant AID, FRET ssDNA deamination with UDG, fluorescence; series mostly up to 115 µM
Chain of Single-stranded DNA cytosine deaminase (Homo sapiens) (Q9GZX7 whole entry, looked up): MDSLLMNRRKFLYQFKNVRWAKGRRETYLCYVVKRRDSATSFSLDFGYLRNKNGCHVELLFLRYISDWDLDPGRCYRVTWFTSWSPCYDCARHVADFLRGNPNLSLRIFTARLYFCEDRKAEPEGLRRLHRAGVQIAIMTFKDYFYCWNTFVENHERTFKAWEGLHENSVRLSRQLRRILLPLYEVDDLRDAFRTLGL
Outline: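 In this coupled qHTS, AID deaminates a FRET-labelled ssDNA substrate in the presence of UDG over 4 hr at room temperature. Compounds span up to 114 uM final.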

[5] = target: Calcium and integrin-binding protein 1 (Homo sapiens) (UniProt Q99828); experiment: Validation qHTS for Identification of Calcium Integrin Binding protein 1 (CIB1) Competitor (AID 1508618); conditions: CIB1-GST / FITC-alphaIIb peptide fluorescence polarization; series mostly up to 114 µM
Chain of Calcium and integrin-binding protein 1 (Homo sapiens) (Q99828 whole entry, looked up): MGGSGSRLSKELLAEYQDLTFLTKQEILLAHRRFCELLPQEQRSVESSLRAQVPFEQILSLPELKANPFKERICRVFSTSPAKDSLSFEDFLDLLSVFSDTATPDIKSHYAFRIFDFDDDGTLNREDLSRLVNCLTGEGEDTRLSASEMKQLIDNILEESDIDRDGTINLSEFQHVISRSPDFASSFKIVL
Outline: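 Fluorescence polarization with 1 uM CIB1-GST and 100 nM FITC-alphaIIb peptide in HEPES pH 7.4, NaCl, 5 mM CaCl2, Tween20. Compounds at up to 114 uM final, preincubated with protein 15 min; read after 15 min more at RT.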

[6] = Primary qHTS for small molecule stabilizers of the endoplasmic reticulum resident proteome: Secreted ER Calcium Modulated Protein (SERCaMP) assay (AID 1508630); conditions: SH-SY5Y GLuc-SERCaMP (Gaussia luciferase released on ER calcium loss) secretion, thapsigargin, luminescence; series mostly up to 38.4 µM
Outline: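 GLuc-SERCaMP-expressing SH-SY5Y cells, pretreated 16 h with compound, are challenged with thapsigargin to empty ER calcium stores; after 4 h, coelenterazine is added directly to the medium and luminescence is imaged.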

[7] = Primary qHTS for inhibitors of La Crosse Virus (LACV) - induced cell death in SH-SY5Y cells (AID 1508616); conditions: SH-SY5Y LACV cytopathicity rescue, ATP luminescence, 6 d; series mostly up to 4.29 µM;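 further: top concentration of the series differs between compounds; higher means more rescue of cells from virus-induced death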
Outline: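 Readout was luminescence from ATPLite 1step added after a 6-day LACV infection (0.01 MOI) of SH-SY5Y cells that had received pin-transferred compound 24 hr after seeding.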

[8] = target: Calcium and integrin-binding protein 1 (Homo sapiens) (UniProt Q99828); experiment: Primary qHTS for Identification of Calcium Integrin Binding Protein 1 (CIB1) Competitor (AID 1508620); conditions: CIB1-GST / FITC-alphaIIb peptide fluorescence polarization; series mostly up to 114 µM;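 further: GST tagged CIB1 binding a fluorescein labelled alphaIIb integrin peptide tracer; top concentration of the series differs between compounds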
Outline: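 CIB1-GST (1 uM final) and compound incubated 15 min at room temperature before adding FITC-alphaIIb peptide tracer (100 nM final). Competition for binding read by fluorescence polarization (ex 480, em 540) after another 15 min at room temperature.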

With CN[C@H]1CC[C@@H](c2ccc(Cl)c(Cl)c2)c2ccccc21 the Potency [1] was “inactive”, the outcome [2] was “inactive” and the outcome [3] was “inactive”. For the same compound, the outcome [4] was “inactive”, the outcome [5] was “inactive” and the outcome [6] was “inactive”.
With Oc1cccc(-c2c3nc(c(-c4cccc(O)c4)c4ccc([nH]4)c(-c4cccc(O)c4)c4nc(c(-c5cccc(O)c5)c5ccc2[nH]5)CC4)C=C3)c1 the Potency [1] was 1.58 µM (active) and the outcome [7] was “inactive”.
For NCCCC(=O)O, the outcome [3] was “inactive”, the outcome [4] was “inactive” and the outcome [6] was “inactive”.
With CC1=C2C[C@@]3(C)C(CCC[C@@H]3C)C(O)C2OC1=O (stereo partly specified) the Potency [8] was “inactive”.
With Cc1ccc(CNc2ncnc3ccc(-c4ccc(CO)o4)cc23)o1 the Potency [8] was “inactive”.
For C=C(C(=O)OC[C@H]1O[C@@H](OC(=O)/C=C/c2ccccc2)[C@H](O)[C@@H](O)[C@@H]1O)C(O)CO (stereo partly specified), the Potency [8] was “inactive”.
For CC(=O)NC(C(=O)O[C@H]1CCC(C)(C)[C@@H]2CC=C3C(=O)OCC3(O)[C@@]12C)C(C)C (stereo partly specified), the Potency [8] was “inactive”.
In the case of C#CCCCn1cc(-c2cccc3c2N[C@H](C)CC(=O)N3)cn1, the Potency [8] is reported as “inactive”.
Compound CC1OC(OC2C(O)COC(O[C@@H]3[C@@H](O)[C@@H](O)[C@H](OC4C(OC(=O)[C@]56CCC(C)(C)CC5C5=CCC7[C@@]8(C)C[C@H](O)[C@H](OC9OC(CO)C(O)C(O)C9O)[C@@](C)(CO)C8[C@H](O)C[C@@]7(C)[C@]5(C)CC6)OCC(O)C4O)O[C@H]3C)C2O)C(O)C(O)C1O (stereo partly specified) has an activity change, negative = inhibition [8] of -1.65% [at 12.4 µM].
With C[C@@H](c1ccc2nccn2c1)n1nnc2ncc(-c3cnn(C)c3)nc21 the Potency [8] was “inactive”.
For COC1C=C(C)C(O)(CO)C2(C)CCCC(C)(C)C12 (stereo unspecified), the Potency [8] was “inactive”.
With CCN(CC)CCCCCCNc1cc(OC)cc2c(C)ccnc12 the Potency [8] was “inactive”.
In the case of CN(C)c1ccnc2sc3c(=O)n(N4CCCCCC4)cnc3c12, the Potency [8] is reported as “inactive”.
For C[C@@H]1CC[C@@]23CC[C@]4(C)[C@@](C=CC5[C@@]6(C)CC[C@H](O)C(C)(C)C6CC[C@]54C)(OC2=O)C3[C@H]1C (stereo partly specified), the Potency [8] was “inactive”.
With COCCNCc1ccc(-c2cc3nccc(Oc4ccc(NC(=O)C5(C(=O)Nc6ccc(F)cc6)CC5)cc4F)c3s2)nc1 the Potency [8] was “inactive”.
In the case of O=C(Nc1ccc(N2C(=O)[C@@H]3[C@H](C2=O)[C@@H]2C=C[C@H]3C2)c(Cl)c1)c1ccccn1, the Potency [8] is reported as “inactive”.
For COc1cc([C@H]2O[C@H](c3cc(OC)c4c(c3)OCO4)[C@H](C)[C@H]2C)cc(OC)c1OC, the Potency [8] was “inactive”.
With C/C=C(\C)C(=O)OC1C(C)C2(O)C(C=C(CO)CC3(O)C(=O)C(C)=CC32)C2C(C)(C)C12OC(=O)C(C)C (stereo unspecified) the Potency [8] was “inactive”.
With C/C(=C\CCC(C)C1=CCC2(C)OC3=C(CC12)C(=O)C(O)CC3)CO (stereo unspecified) the Potency [8] was “inactive”.
For CC(=O)O[C@H]1CC(C)(C)CC2[C@]13CO[C@@]21CCC2[C@@]4(C)CC[C@H](O[C@@H]5OC[C@H](O[C@@H]6O[C@H](CO)[C@@H](O)[C@H](O)[C@H]6O[C@@H]6OC[C@@H](O)[C@H](O)[C@H]6O)[C@H](O)[C@H]5O[C@@H]5O[C@H](CO)[C@@H](O)[C@H](O)[C@H]5O)[C@@](C)(CO)C4CC[C@@]2(C)[C@]1(C)C[C@H]3O (stereo partly specified), the Potency [8] was “inactive”.
With O=C1C[C@]23C=CCN4CCC5c6cc7c(cc6N1[C@@]5(CC2)C43)OCO7 (stereo partly specified) the Potency [8] was “inactive”.
For Fc1ccc2[nH]ccc2c1-c1nc(N2CCOCC2)c2sc(CN3CCN(CC4CC4)CC3)cc2n1, the Potency [8] was “inactive”.
With C=C1CC[C@@H](O)[C@]2(C)C[C@H]3OC(=O)C(=C)[C@H]3CC12 (stereo partly specified) the Potency [8] was “inactive”.
For O=C(Nc1nc2cc(C(F)(F)F)cc(NC3CC3)n2n1)c1cccnc1, the Potency [8] was “inactive”.
For C/C=C(\C)C(=O)O[C@@H]1[C@@H](C)[C@]2(O)[C@@H]3C=C(C)C(=O)[C@H]3CC(CO)=C[C@H]2C2C(C)(C)[C@@]21OC(=O)C(C)CC (stereo partly specified), the Potency [8] was “inactive”.
With CC(C)=C1C[C@@]2(C)C(=CC1=O)CC[C@@H](OC(=O)/C(C)=C/CO)[C@@H]2C the Potency [8] was “inactive”.
For CCC/C=C/C=C/C1CC(O)C2(O)C(=O)OCC12 (stereo unspecified), the Potency [8] was “inactive”.
With CC1CC(=O)C2=C(C1)C1OC1C1(O)C2C(=O)c2cccc(O)c2C1O (stereo unspecified) the Potency [8] was “inactive”.
For COc1cc(C(=O)NCC2(N(C)C)CCCC2)cc(OC)c1OCc1ccccc1, the Potency [8] was “inactive”.
With CCN(CC)C(=O)c1ccc(Nc2nc(OCC3CCCCC3)c3[nH]cnc3n2)cc1 the Potency [8] was “inactive”.
For Cn1cc(-c2cnn3c(N)c(Br)c(C4CCCNC4)nc23)cn1 (stereo unspecified), the Potency [8] was “inactive”.
With C=C[C@H](/C=C\c1ccc(O)cc1)c1ccc(O)cc1 the Potency [8] was “inactive”.
For CC1(CO)CC(O)[C@]2(C(=O)O)CCC34CC3(C=CC3[C@]5(C)C(CC[C@]34C)C(C)(CO)[C@@H](O)[C@H](O)[C@@H]5O)C2C1 (stereo partly specified), the Potency [8] was “inactive”.
